The full ranking holds about 33,000 sequences; the median of “E-score (-0.5 to 0.5)” is about -0.01, and the highest 2% start at about 0.26. This is one part of a sample in which the highest values are shown more often than they occur.
Molecular target: Ste12 (UniProt P13574)
Test: PBM E-score (8-mer binding enrichment) (E-score (-0.5 to 0.5)); higher = stronger / more preferred TF binding
Details: protein concentration: 200 nM; construct: GST-DNA-binding domain
Experimental: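 Universal 'all 10-mer' protein binding microarrays (Agilent AMADID 015681) probed with GST-tagged S. cerevisiae TFs (full-length or DBD) made by in vitro transcription/translation (PURExpress), about 100-200 nM. Bound TF was detected with fluorescent anti-GST. Each ungapped 8-mer (which stands for itself and its reverse complement) is scored by the PBM enrichment score (E-score), a modified Wilcoxon-Mann-Whitney statistic from -0.5 to +0.5, computed with the Universal PBM Analysis Suite. Scale: above 0.35 generally sequence-specific binding.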

UniProt P13574, sequence (P13574 whole entry): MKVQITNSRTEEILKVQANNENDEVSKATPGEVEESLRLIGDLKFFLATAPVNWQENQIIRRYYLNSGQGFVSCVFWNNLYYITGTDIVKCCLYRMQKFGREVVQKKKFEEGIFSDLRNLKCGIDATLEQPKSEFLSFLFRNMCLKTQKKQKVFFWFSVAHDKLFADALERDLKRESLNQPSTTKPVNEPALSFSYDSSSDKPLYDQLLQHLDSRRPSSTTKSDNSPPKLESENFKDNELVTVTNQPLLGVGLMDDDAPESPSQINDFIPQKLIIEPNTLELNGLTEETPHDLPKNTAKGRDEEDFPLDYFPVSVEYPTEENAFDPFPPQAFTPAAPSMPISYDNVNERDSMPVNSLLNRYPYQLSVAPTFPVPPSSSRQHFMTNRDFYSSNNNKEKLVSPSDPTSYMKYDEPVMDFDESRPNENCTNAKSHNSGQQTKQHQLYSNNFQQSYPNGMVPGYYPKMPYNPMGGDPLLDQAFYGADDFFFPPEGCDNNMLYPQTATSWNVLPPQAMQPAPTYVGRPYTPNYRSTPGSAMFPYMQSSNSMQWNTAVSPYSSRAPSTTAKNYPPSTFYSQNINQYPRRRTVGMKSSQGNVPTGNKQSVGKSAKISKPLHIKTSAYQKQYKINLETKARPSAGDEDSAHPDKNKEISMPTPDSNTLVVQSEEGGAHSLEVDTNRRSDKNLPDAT

Row | Sequence | PBM E-score
1 | CACCATCG | -0.197
2 | GCAATAAA | 0.279
3 | CTCTAAAA | 0.0605
4 | GTTTTTTA | 0.149
5 | AGAACTCA | 0.117
6 | CAATACAG | -0.115
7 | CGTTTTAG | 0.215
8 | TAAAATAA | 0.269
9 | ATTTGCTA | 0.0107
10 | ATGAAACA | 0.495
11 | CGCGCGGC | 0.306
12 | AAAAAAAT | 0.337
13 | ATATTCAT | 0.227
14 | CGCCTCTA | -0.0334
15 | GGCTGAAA | 0.27
16 | TTGAAAAA | 0.323
17 | AGAACAAT | 0.247
18 | TCATAAAA | 0.231
19 | CGGGAGTC | -0.12
20 | GGAAACGA | 0.275
21 | AACGATCT | 0.153
22 | ACAAATTA | 0.263
23 | AAAACAAC | 0.154

Row | Sequence | PBM E-score
24 | CACTTTAA | 0.159
25 | GTTTTCAA | 0.32
26 | AGATCCCG | 0.0252
27 | AGCGTTTA | -0.122
28 | AACGCACT | -0.0209
29 | TCATTACA | 0.18
30 | TGGTGCAA | -0.18
31 | CCCGAAAC | 0.303
32 | TCAAGGCA | -0.169
33 | CTACGCTC | -0.00605
34 | CGGCTGGC | -0.117
35 | CAATCCGC | 0.0698
36 | AACAGAAA | 0.311
37 | ATAGATCG | 0.0199
38 | ATAAAACA | 0.368
39 | ACCCCACC | 0.373
40 | CCATGAAG | -0.0229
41 | ACGCGAGC | -0.151
42 | CTGGGCAA | -0.0128
43 | GTTTCAAA | 0.47
44 | AGTGAACG | -0.109
45 | GGAGGGCA | 0.0377
46 | CGTTTCAC | 0.453

Row | Sequence | PBM E-score
47 | AAGTTCGT | -0.226
48 | CTAATAAA | 0.145
49 | ATGTTACA | 0.297
50 | CGTTAAAA | -0.00084
51 | GATCCCCA | 0.0544
52 | GGAGGGGA | 0.366
53 | AAATGATT | 0.197
54 | ACATCTAA | 0.114
55 | CAAATAAA | 0.1
56 | CTAGGGCC | -0.187
57 | AACAATAC | 0.0824
58 | CACTGAAA | 0.322
59 | ATACGTTG | -0.0291
60 | AACAACTA | -0.00598
61 | GCCCCTCA | 0.0515
62 | CATCAGAA | 0.0441
63 | AGGGCGGC | -0.0895
64 | AGAAACCA | 0.194
65 | CACGTGGG | -0.129
66 | CACTATGC | -0.0894
67 | CTCTGAAG | -0.104
68 | CAATTGAA | 0.187
69 | ACACAAAA | 0.26

Row | Sequence | PBM E-score
70 | AATGAATT | 0.133
71 | AGTCCCAC | -0.133
72 | ACAAAGCA | 0.29
73 | CACCCTCC | 0.213
74 | CTGTAGTA | 0.186
75 | GTGCAAGA | -0.145
76 | AATTAATT | 0.254
77 | ACGATCGA | -0.106
78 | TATGGACA | -0.00254
79 | CTGTTACA | 0.378
80 | GGATGAAA | 0.395
81 | TAAACACA | 0.175
82 | ACCCACCT | 0.0687
83 | GCGATGCA | -0.234
84 | CGGAATAC | 0.134
85 | ATTTATAC | 0.195
86 | CTGAATCC | 0.0117
87 | GGTGTTGA | -0.0828
88 | AGGGCGTG | -0.116
89 | CGGCGAAC | 0.0131
90 | GTCTGAAC | 0.114
91 | AAATTGAA | 0.185
92 | CTGTGAAG | 0.00467

Row | Sequence | PBM E-score
93 | CACATTAA | 0.0442
94 | AGTCTAGC | -0.223
95 | GAACGGTA | -0.17
96 | AGATAGAA | -0.0615
97 | CGCGGGTA | 0.0349
98 | ACACAAAT | 0.108
99 | ATCAATTC | 0.0349
100 | CAACTGTA | -0.0454
101 | TACGCAAA | -0.0817
102 | GGAGGACA | -0.106
103 | CTCAAACA | 0.341
104 | GCAGGTAA | 0.0649
105 | AATCAATG | 0.0688
106 | GATTCGAC | 0.12
107 | CCGGCTCC | -0.0246
108 | ACGACAGT | -0.147
109 | CCAAGAAA | 0.0914
110 | GCACGCCA | -0.201
111 | CAAACCCG | 0.0369
